Reference: PubChem BioAssay (Tox21)
“And” between values parts separate entries of the source, which are not always exact repeats. Identical values can stand only once. Where a structure was tested more than once in an assay, its records may differ in their call. The source made the active and inactive calls. Entries that show only a call come without a potency. Unless noted, calls follow the shape of the dose curve; as a rule, active = well fitted curve in the direction sought with a large enough effect in the repeat runs; inconclusive = weak or mixed curves; inactive = no such curve, though single readings can be large; an effect the other way counts as inactive or inconclusive.

Legend:
[1] = qHTS assay to identify small molecule antagonists of the thyroid receptor (TR) signaling pathway - cell viability counter screen (AID 743064); also: nearly all actives have a fitted effect of over 50% in size; also: potency is read from the fitted curve at half-maximal effect
Procedure, shortened: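 Counter screen for cytotoxicity: compound plus T3 (1 nM final) on GH3.TRE-Luc cells, 23.5 h at 37 °C, then fluorescence viability readout with CellTiter-Fluor.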

[2] = qHTS assay to identify small molecule antagonists of the thyroid receptor (TR) signaling pathway (AID 743065); also: nearly all actives have a fitted effect of over 55% in size; also: potency is read from the fitted curve at half-maximal effect
Procedure, shortened: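 Antagonism measured as loss of luciferase signal in GH3 cells stably carrying a TRE-luciferase reporter, co-treated with compound and T3 (1 nM final) for 23.5 h at 37 C. Viability was read in the same well by CellTiter-Fluor.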

[3] = test system: thyroid hormone receptor (rat, GH3 cells); assay: qHTS assay to identify small molecule agonists of the thyroid receptor (TR) signaling pathway (AID 743066; calls by dose curve)
[4] = target: Estrogen receptor (Homo sapiens) (UniProt P03372); assay: qHTS assay to identify small molecule antagonists of the estrogen receptor alpha (ER-alpha) signaling pathway (AID 743069; active = well fitted curve in the direction sought with a large enough effect in the signal ratio in the repeat runs, not every such curve was filed as active; inconclusive = weak or mixed curves, or effect the other way; inactive = no such curve, though single readings can be large or run the other way; the % refers to the signal ratio; also: potency is read from the fitted curve at half-maximal effect)
Procedure, shortened: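 Fluorescence intensity from a beta-lactamase FRET substrate served as the read-out. Cells: HEK293 with stably integrated ER-alpha-UAS-bla reporter. Agonist 17beta-estradiol was co-added with compounds; incubation 18 hr at 37C, substrate 2 hr at room temperature.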

[5] = qHTS assay to identify small molecule antagonists of the estrogen receptor alpha (ER-alpha) signaling pathway - cell viability counter screen (AID 743074; calls by dose curve; also: nearly all actives have a fitted effect of over 45% in size)
[6] = target: Estrogen receptor (Homo sapiens) (UniProt P03372); assay: qHTS assay to identify small molecule agonists of the estrogen receptor alpha (ER-alpha) signaling pathway using the BG1 cell line (AID 743079); conditions: BG1Luc4E2 cells, ERE-luciferase agonist, 22 h; activation: at 70.3 µM (top of the series); also: nearly all actives have a fitted effect of over 20% in size; also: potency is read from the fitted curve at half-maximal effect
[7] = qHTS assay to identify small molecule antagonists of the estrogen receptor alpha (ER-alpha) signaling pathway using the BG1 cell line - cell viability counter screen (AID 743081);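 also: compound given together with 17beta-estradiol as the ER stimulus; nearly all actives have a fitted effect of over 45% in size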; also: potency is read from the fitted curve at half-maximal effect
Aromatase (Homo sapiens) = Aromatase (Homo sapiens) (UniProt P11511); assay: qHTS assay to identify aromatase inhibitors (AID 743083); also: nearly all actives have a fitted effect of over 55% in size; also: potency is read from the fitted curve at half-maximal effect
[8] = qHTS assay to identify aromatase inhibitors - cell viability counter screen (AID 743084);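 also: cells stimulated with testosterone during compound exposure; nearly all actives have a fitted effect of over 55% in size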; also: potency is read from the fitted curve at half-maximal effect
[9] = target: Peroxisome proliferator-activated receptor gamma (Homo sapiens) (UniProt P37231); assay: qHTS assay to identify small molecule agonists of the peroxisome proliferator-activated receptor gamma (PPARg) signaling pathway (AID 743094; active = well fitted activation curve with a large enough effect in the signal ratio in the repeat runs, not every such curve was filed as active; inconclusive = weak or mixed curves, or effect the other way; inactive = no such curve, though single readings can be large or run the other way; the % refers to the signal ratio)
Procedure, shortened: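 Agonist activity was taken from a beta-lactamase reporter (FRET substrate, 1 h at room temperature) in HEK293H cells carrying a PPARg UAS-bla construct. Compounds in DMSO were incubated 17 h at 37C after a 5 h cell pre-incubation.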

[10] = qHTS assay to identify small molecule phospholipidosis (PLD) inducers (AID 1259344; active = well fitted curve in the direction sought with a large enough effect; inconclusive = small, poorly fitted or top-dose-only effect, or another doubt; inactive = no such curve, though single readings can be large; an effect the other way counts as inactive or inconclusive)
Procedure, shortened: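 Accumulated phospholipid, stained red by LipidTOX during 24 h compound treatment of HepG2 cells at 37 C, is quantified from images as pit number and intensity, normalised per cell using Hoechst-stained nuclei.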

[11] = target: Nuclear receptor subfamily 1 group I member 2 (Homo sapiens) (UniProt O75469); assay: CYP3A4 induction through human pregnane X receptor (PXR) by small molecules, qHTS assay (AID 1346984); also: nearly all actives have a fitted effect of over 40% in size; also: potency is read from the fitted curve at half-maximal effect
Procedure, shortened: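 Read-out is luminescence after One-Glo addition, following a 3 hr, 37C incubation with Luciferin-IPA CYP3A4 substrate (3uM final). Before that, compounds were on DPX-2 cells (HepG2 co-transfected with PXR element plus CYP3A4-promoter luciferase) for 24 hr at 37C.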

[12] = target: Nuclear receptor subfamily 1 group I member 2 (Homo sapiens) (UniProt O75469); assay: Human pregnane X receptor (PXR) activation by small molecules, qHTS assay (AID 1346985); also: nearly all actives have a fitted effect of over 40% in size; also: potency is read from the fitted curve at half-maximal effect
Procedure, shortened: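 DPX-2 cells (HepG2 co-transfected with a PXR response element and a CYP3A4-promoter luciferase construct) were seeded at 2,000 per well, rested 5 hr at 37C, then exposed to DMSO-dissolved compounds for 24 hr. Activation was read as luciferase luminescence.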

[13] = target: Estrogen receptor (Homo sapiens) (UniProt P03372); assay: qHTS assay to identify small molecule agonists of the estrogen receptor alpha (ER-alpha) signaling pathway (AID 743075; calls by dose curve; also: potency is read from the fitted curve at half-maximal effect)
[14] = target: Aryl hydrocarbon receptor (Homo sapiens) (UniProt P35869); assay: qHTS assay to identify small molecule that activate the aryl hydrocarbon receptor (AhR) signaling pathway (AID 743085); also: nearly all actives have a fitted effect of over 15% in size; also: potency is read from the fitted curve at half-maximal effect;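 as to activation: HG2L7.5c1 human HepG2 liver cells with stably integrated DRE-driven firefly reporter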
Procedure, shortened: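 Measured in HG2L7.5c1 cells: CellTiter-Fluor signal (30 min incubation, 37C) for viability, then luciferase luminescence (30 min, room temperature). Compound contact time was 24 h at 37C, following a 5 h pre-incubation.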

[15] = qHTS assay to identify small molecule that activate the aryl hydrocarbon receptor (AhR) signaling pathway - cell viability counter screen (AID 743086);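 also: HepG2 liver cells carrying the AhR DRE luciferase reporter; nearly all actives have a fitted effect of over 45% in size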
Procedure, shortened: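 Cytotoxicity counter screen: CellTiter-Fluor signal (30 min, 37 C) in 4000 HepG2 cells/well carrying the DRE-luciferase reporter, following 24 h compound exposure at 37 C.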

[16] = qHTS assay to identify small molecule antagonists of the estrogen receptor alpha (ER-alpha) signaling pathway using the BG1 cell line (AID 743080; calls by dose curve;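 also: BG1 cells stimulated with 17beta-estradiol alongside compound; nearly all actives have a fitted effect of over 25% in size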)
Procedure, shortened: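 Seeding, 24 h rest, compound transfer from DMSO, 17beta-estradiol addition, 21.5 h incubation, CellTiter-Fluor (30 min, 37 C), then ONE-Glo (30 min, room temperature): this sequence was run on BG1-Luc-4E2 reporter cells.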

Sequence of Peroxisome proliferator-activated receptor gamma (Homo sapiens) (P37231 whole entry, looked up): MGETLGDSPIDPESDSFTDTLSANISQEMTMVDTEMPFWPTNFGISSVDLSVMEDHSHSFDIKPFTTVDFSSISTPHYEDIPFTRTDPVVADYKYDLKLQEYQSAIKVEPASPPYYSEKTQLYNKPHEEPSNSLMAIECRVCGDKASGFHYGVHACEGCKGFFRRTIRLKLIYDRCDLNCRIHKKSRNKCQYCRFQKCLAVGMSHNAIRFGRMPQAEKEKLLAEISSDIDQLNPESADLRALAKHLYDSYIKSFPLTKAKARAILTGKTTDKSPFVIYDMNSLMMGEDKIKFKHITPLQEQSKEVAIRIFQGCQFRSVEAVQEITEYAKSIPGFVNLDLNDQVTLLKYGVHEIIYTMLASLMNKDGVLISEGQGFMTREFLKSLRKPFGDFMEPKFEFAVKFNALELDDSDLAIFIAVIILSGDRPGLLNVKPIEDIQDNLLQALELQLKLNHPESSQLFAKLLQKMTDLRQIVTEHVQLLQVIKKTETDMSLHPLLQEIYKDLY
Sequence of Aryl hydrocarbon receptor (Homo sapiens) (P35869 whole entry, looked up): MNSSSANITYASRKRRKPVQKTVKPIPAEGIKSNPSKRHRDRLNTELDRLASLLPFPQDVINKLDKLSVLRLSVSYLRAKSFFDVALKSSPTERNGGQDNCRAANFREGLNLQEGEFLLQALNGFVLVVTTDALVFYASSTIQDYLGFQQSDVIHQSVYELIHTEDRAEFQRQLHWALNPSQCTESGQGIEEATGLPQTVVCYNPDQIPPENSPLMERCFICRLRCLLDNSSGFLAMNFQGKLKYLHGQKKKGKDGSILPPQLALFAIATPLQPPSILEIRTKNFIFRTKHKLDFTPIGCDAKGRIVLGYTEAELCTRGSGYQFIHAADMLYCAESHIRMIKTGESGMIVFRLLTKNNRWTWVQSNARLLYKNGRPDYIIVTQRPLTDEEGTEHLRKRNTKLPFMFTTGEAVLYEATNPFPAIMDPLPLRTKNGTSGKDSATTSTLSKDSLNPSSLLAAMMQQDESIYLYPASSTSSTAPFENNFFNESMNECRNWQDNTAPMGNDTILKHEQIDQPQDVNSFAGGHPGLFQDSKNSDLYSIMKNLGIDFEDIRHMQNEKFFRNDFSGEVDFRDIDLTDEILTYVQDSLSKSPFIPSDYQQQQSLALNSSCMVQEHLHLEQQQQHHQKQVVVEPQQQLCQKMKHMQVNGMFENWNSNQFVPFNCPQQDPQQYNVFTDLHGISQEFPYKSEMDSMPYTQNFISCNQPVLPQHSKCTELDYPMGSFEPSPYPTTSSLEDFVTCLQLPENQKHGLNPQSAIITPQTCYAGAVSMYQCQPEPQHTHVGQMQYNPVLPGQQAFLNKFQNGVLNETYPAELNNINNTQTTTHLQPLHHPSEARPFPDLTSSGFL
Sequence of Estrogen receptor (Homo sapiens) (P03372 whole entry, looked up): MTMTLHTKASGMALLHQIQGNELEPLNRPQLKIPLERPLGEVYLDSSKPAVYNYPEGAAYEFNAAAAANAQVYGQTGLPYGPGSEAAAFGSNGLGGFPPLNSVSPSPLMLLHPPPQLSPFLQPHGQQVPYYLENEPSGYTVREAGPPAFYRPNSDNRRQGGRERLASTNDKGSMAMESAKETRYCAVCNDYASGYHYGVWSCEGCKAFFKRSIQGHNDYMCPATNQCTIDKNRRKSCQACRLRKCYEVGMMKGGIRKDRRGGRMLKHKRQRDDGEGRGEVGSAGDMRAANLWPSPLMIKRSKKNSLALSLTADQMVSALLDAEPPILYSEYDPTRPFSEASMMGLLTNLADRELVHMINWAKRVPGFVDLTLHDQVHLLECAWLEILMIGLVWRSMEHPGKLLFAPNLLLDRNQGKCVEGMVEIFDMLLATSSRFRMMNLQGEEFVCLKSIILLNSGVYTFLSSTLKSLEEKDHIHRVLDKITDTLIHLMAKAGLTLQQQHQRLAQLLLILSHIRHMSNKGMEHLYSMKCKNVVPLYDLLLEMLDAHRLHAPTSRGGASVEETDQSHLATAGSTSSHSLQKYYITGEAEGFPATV
Sequence of Aromatase (Homo sapiens) (P11511 whole entry, looked up): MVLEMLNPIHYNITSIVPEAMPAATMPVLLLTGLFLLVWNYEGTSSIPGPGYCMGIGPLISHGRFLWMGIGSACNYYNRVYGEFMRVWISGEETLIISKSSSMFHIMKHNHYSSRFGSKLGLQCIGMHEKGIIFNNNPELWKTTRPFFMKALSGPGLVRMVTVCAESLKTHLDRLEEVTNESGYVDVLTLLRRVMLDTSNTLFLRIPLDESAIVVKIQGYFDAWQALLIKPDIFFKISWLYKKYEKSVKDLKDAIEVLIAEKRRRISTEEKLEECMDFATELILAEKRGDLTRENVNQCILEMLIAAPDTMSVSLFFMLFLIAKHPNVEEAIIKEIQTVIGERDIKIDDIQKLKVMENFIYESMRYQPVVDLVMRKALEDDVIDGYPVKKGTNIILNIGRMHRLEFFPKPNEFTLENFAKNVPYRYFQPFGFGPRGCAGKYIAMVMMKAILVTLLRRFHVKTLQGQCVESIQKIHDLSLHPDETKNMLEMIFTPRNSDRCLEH

SMILES | Potency [1] | Potency [2] | Potency [3] | Potency [4] | Potency [5] | activation [6] | Potency [7] | Potency (Aromatase (Homo sapiens)) | Potency [8] | Potency [9] | Potency [10] | Potency [11] | Potency [12] | Potency [13] | Potency [14] | PLD induction [10] | Potency [6] | Potency [15] | Potency [16]
O=C(O)CCC/C=C\C[C@@H]1[C@@H](/C=C/[C@@H](O)COc2cccc(C(F)(F)F)c2)[C@H](O)C[C@@H]1O | inactive | inactive | inactive | inactive | inactive | 49.9% (active) | inactive | inactive | inactive | inactive | inactive | inactive | inactive |  |  |  |  |  | 
CC(=O)[C@]1(O)Cc2c(O)c3c(c(O)c2[C@@H](O[C@H]2C[C@H](N)[C@H](O)[C@H](C)O2)C1)C(=O)c1c(O)cccc1C3=O | 150 nM (active) and 188 nM (active) | 0.119 µM (active) |  | 10.7 µM [inconclusive] (active) | inactive |  | 18.8 µM (active) and 23.7 µM (active) | 3.35 µM (active) | 26.6 µM (active) |  |  | inactive | 14.1 µM (active) and inactive | 3.38 µM [inconclusive] (active) and 6.01 µM [inconclusive] (active) | inactive | -0.0504% [at 7.66 µM] (inactive) |  |  | 
CC(C)c1nc(N(C)S(C)(=O)=O)nc(-c2ccc(F)cc2)c1/C=C/C(O)CC(O)CC(=O)O (stereo not given) | inactive | inactive | inactive | inactive | inactive |  | inactive |  | inactive | inactive | inactive |  | inactive | inactive | inactive |  | 26.6 µM (active) | inactive | 
CCCCC(=O)N(Cc1ccc(-c2ccccc2-c2nn[nH]n2)cc1)[C@@H](C(=O)O)C(C)C |  |  |  | inactive | inactive |  | inactive | inactive | inactive | inactive | inactive | inactive | inactive | inactive | inactive |  | inactive | inactive | inactive
CC(C)(CO)[C@@H](O)C(=O)NCCC(=O)NCCSSCCNC(=O)CCNC(=O)[C@H](O)C(C)(C)CO | inactive | inactive | inactive | inactive | inactive |  | inactive | inactive | inactive | inactive | inactive |  | inactive | inactive | inactive |  | inactive |  | 
Cc1cccc(C)c1Nc1ncccc1C(=O)O | inactive |  | inactive |  | inactive |  | inactive | inactive | inactive |  | inactive | inactive |  | inactive | 29.8 µM (active) |  |  |  | 
O=C(NNCNNC(=O)c1ccncc1)c1ccncc1 | inactive | inactive | inactive |  | inactive |  | inactive | inactive | inactive | inactive | inactive | inactive | inactive |  | 4.73 µM (active) |  |  | inactive | 
CC[C@H](C)[C@@H]1NC(=O)[C@H](Cc2ccc(O)cc2)NC(=O)[C@@H](N)CSSC[C@@H](C(=O)N2CCC[C@H]2C(=O)N[C@@H](CC(C)C)C(=O)NCC(N)=O)NC(=O)[C@H](CC(N)=O)NC(=O)[C@H](CCC(N)=O)NC1=O | inactive | inactive | inactive |  | inactive |  | inactive | inactive | inactive |  | inactive | inactive | inactive |  | inactive |  |  | inactive | inactive
C=CCSSSCC=C |  | inactive | inactive | inactive | inactive |  | inactive | inactive | inactive | inactive | inactive | inactive | inactive | inactive | inactive |  | 29.8 µM (active) | inactive | 
CCCCCc1ccc(C)cc1O |  | 26.6 µM (active) | inactive | inactive | inactive |  | inactive |  | inactive | inactive | inactive | inactive | inactive | inactive |  |  | inactive |  | inactive
C[C@H](O)[C@H](O)[C@H]1CNc2nc(N)[nH]c(=O)c2N1 | inactive | inactive | inactive | inactive | inactive |  |  | inactive | inactive | inactive | inactive | inactive | inactive | inactive | inactive |  | inactive |  | 
CCCCCCCCCCCCCC[n+]1ccc(C)cc1 | 7.5 µM (active) | 4.73 µM (active) |  |  |  |  |  | 8.41 µM (active) |  |  | inactive | inactive | inactive | inactive | inactive |  |  |  | 
CN[C@H]1CCc2cc(OC)c(OC)c(OC)c2-c2ccc(OC)c(=O)cc21 | 0.119 µM (active) | 0.0841 µM (active) | inactive | inactive |  |  | inactive | inactive | inactive | inactive | inactive | inactive | 1 µM (active) |  |  |  | inactive |  | 
CC1(C)C(\C=C/C=C\C=C/C=C2/N(CCCCS(=O)(=O)O)c3ccc4ccccc4c3C2(C)C)=[N+](CCCCS(=O)(=O)[O-])c2ccc3ccccc3c21 | 15 µM (active) | 0.841 µM (active) | inactive | inactive | inactive |  |  | inactive |  | inactive | inactive | inactive | inactive | inactive |  |  | inactive |  | 
CC(=O)O[C@H]1C(=O)[C@@]2(C)[C@H]([C@H](OC(=O)c3ccccc3)[C@]3(O)C[C@H](OC(=O)[C@H](O)[C@@H](NC(=O)c4ccccc4)c4ccccc4)C(C)=C1C3(C)C)[C@]1(OC(C)=O)CO[C@@H]1C[C@@H]2O | 0.266 µM (active) | 0.133 µM (active) | inactive | inactive | inactive |  |  | inactive | 6.68 µM (active) | inactive | inactive | 6.31 µM (active) | 15.8 µM (active) | inactive | inactive |  |  |  | 
